HPGD inh – HPGD (human) dehydrogenase inhibition; purified HPGD, NADH fluorescence kinetic, PGE2 substrate; Potency, µM, inactives show at the top dose activity change, negative = inhibition, actives largely listed as inhibitors; 4.3% of 150,000 active; P15428; note: potency is the fitted concentration of half-maximal effect
Target sequence (P15428 whole entry, looked up): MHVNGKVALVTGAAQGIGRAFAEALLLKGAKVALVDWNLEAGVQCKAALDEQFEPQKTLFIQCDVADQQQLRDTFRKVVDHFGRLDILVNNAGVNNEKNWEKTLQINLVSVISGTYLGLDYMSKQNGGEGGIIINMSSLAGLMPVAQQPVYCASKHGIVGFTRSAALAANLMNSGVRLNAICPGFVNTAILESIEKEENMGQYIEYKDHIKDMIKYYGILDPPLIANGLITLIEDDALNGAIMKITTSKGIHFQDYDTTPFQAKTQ
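20 nM HPGD preincubated 15 min at room temperature with compound in 50 mM Tris-HCl pH 8, 0.01% Tween 20. Started with 1 mM NAD+ and 30 uM prostaglandin E2; NADH fluorescence (360/450 nm) read 5 times over 30-s intervals, last minus first.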
PNC assembly inh – perinucleolar compartment assembly inhibition | AID 2417 | PC3M PTB-GFP, PNC prevalence imaging, 16 h; active compounds read low | 3.1% of 140,000 active | activity change (PNC), negative = inhibition, % at 10 µM;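 active = readout at or below -70, meaning at least 70% loss of cells showing the perinucleolar compartment, a nuclear body marking cancer cells; inconclusive = readout between -30 and a set limit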;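 note: plate controls were DMSO wells for no effect and camptothecin positive control wells for full effect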
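Read-out is percentage of cells bearing a perinucleolar compartment, from automated 20x imaging of fixed, Hoechst-stained PC3M PTB-GFP cells. Cells were seeded 4 h, then exposed 16 h to compound (23 nl of library stock) in duplicate plates.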
JMJD2E inh – JMJD2E (human) inhibition; B2RXH2; JMJD2E catalytic domain, FDH-coupled NADH fluorescence (FDH is formaldehyde dehydrogenase); Potency, µM (series often up to 57.1 µM), for the others: at the top dose activity change, negative = inhibition, hits mostly inhibitors; 1.6% of 230,000 active;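 note: potency is the fitted concentration of half-maximal effect; 0% = wells with enzyme and -100% = buffer wells without enzyme; nearly all actives have a fitted effect of over 50% in size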
Target sequence (B2RXH2 1-337 limits assumed): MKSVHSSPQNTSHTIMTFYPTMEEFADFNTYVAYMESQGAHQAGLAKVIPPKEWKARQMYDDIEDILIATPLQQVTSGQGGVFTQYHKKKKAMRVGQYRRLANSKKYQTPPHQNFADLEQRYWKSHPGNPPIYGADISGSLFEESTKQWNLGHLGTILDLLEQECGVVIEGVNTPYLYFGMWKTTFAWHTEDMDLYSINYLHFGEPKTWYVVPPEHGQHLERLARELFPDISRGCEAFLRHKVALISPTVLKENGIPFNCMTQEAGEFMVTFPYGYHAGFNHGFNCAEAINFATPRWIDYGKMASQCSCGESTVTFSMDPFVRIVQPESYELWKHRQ
ALDH1A1 block – ALDH1A1 (human) enzyme inhibition | P00352 | 7.3% of 220,000 active | Potency, µM (series often up to 75.3 µM), without a hit: at the highest dose activity, negative = inhibition, usual class: inhibitors | AID 1030 | Purified ALDH1A1, NADH fluorescence, propionaldehyde substrate;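 note: potency is the fitted concentration of half-maximal effect; plate controls were no enzyme wells and a reference inhibitor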
Active calls of the source: *; ? = inconclusive; . = no result given; [ ] = dose if it differs, or a comment. Hits are enriched below; roughly 11% of the tested compounds scored in any of these assays. Unless noted, calls come from the whole dose curve; as a rule, active = well fitted inhibition curve with a large enough effect (not every such curve was filed as active); inconclusive = small, poorly fitted or top-dose-only effect, or another doubt; inactive = no such curve, though single readings can be large or run the other way. Unless noted, % is set by controls: 0 for no effect and ±100 for the full control effect.

SMILES | HPGD inh | PNC assembly inh | JMJD2E inh | ALDH1A1 block
CO[C@@H]1/C=C\CC(=O)N[C@@H](C)C(=O)OC[C@@H](OC)[C@H](C)CCCC(=O)OC[C@H]1C | . | . | . | -2%[13.5 µM]
O=[N+]([O-])C1=C(Nc2cccc3ccccc23)CS(=O)(=O)C1 | 20µM* | -11 | ? | ?
O=C1c2c(O)cc(O)cc2O[C@H](c2ccc(O)c(O)c2)[C@@H]1O | . | . | 14µM* | .
COc1cc2c(cc1C=O)OC(C)C2 (configuration not stated) | . | . | -21% | ?
Cc1ccc(N2C(=O)CC(Nc3ccc(Cl)c(S(=O)(=O)N(C)C)c3)C2=O)c(C)c1 (configuration not stated) | . | . | 1% | ?
O=C(c1ccc(N2C(=O)C3CC=C(Cl)CC3C2=O)cc1)N1CCOCC1 (configuration not stated) | . | . | 3% | -2%
O=C(c1cc(-c2ccc3c(c2)OCO3)on1)N1CCN(c2ccccc2)CC1 | ? | -8 | -26% | ?
CC(C)C(c1nnnn1C1CCCC1)N1CCCc2ccccc21 (configuration not stated) | -17% | -100* | 9% | ?
COc1cc(/C=C2\N=C(c3c(-c4ccccc4)noc3C)OC2=O)ccc1OC(C)=O | . | . | 7% | ?
Cc1ccc(NC(=O)CSc2nnc3ccccn23)cc1S(=O)(=O)N1CCOCC1 | . | . | -20% | 7%
Cc1noc(C)c1S(=O)(=O)N1CCC(C(=O)c2ccccc2)CC1 | . | . | 6% | 5%
CCOc1cc(/C=C2\SC(=N)N(c3nonc3N)C2=O)ccc1OCC(N)=O | 13µM* | 17 | -12% | -18%
CC(C)(C)C(=O)COc1ccccc1[N+](=O)[O-] | . | . | 4% | 20µM*
O=C(N/N=C1\CC2CC=CC12)c1ccc(Br)cc1 (configuration not stated) | . | . | 42% | -15%
O=C(O)c1ccccc1N/N=C\c1ccnc2ccccc12 | 13µM* | 78 | -8% | ?
CCOc1ncccc1C(=O)Nc1ccc(F)c(Cl)c1 | . | . | -2% | -8%
Cc1[nH]c2c(Cl)cccc2c1CCNC(=O)C1CCCCC1C(=O)OCC(F)(F)F (configuration not stated) | -4% | -119* | 10% | ?
C=CC[n+]1ccc(/C=C2\C=Cc3cc(C)ccc3N2CC)c2ccccc21 | . | . | 3.2µM* | ?
COc1ccc([N+](=O)[O-])cc1N(CC(=O)Nc1ccccc1C(=O)NC(C)C)S(C)(=O)=O | . | . | 12% | 10%
Cc1c(NC(=S)N2CCN(c3ccc(F)cc3)CC2)c(=O)n(-c2ccccc2)n1C | . | . | 10% | 6%
CCOc1ccc(-n2c(N)c(C(=O)N3CCN(C)CC3)sc2=S)cc1 | . | . | -1% | -12%
CCCN1Cc2cccc(C(=O)NCc3ccc4c(c3)OCO4)c2C1=O | -9% | ? | -8% | 14µM*
O=C(C1CC(c2ccc(F)cc2)=NO1)N1CCc2ccccc2C1 (configuration not stated) | 20µM* | 28 | 0% | -10%
CC1(C)CC(=O)C(C(C2=C(O)CC(C)(C)CC2=O)c2ccc([N+](=O)[O-])cc2)C(=O)C1 (configuration not stated) | . | ? | 3% | ?
Cc1ccc(S(=O)(=O)N/N=C\c2cc3c(cc2Br)OCO3)cc1 | -4% | 35 | 3% | -9%
SMILES | HPGD inh | PNC assembly inh | JMJD2E inh | ALDH1A1 block
CN(C(=O)COC(=O)c1ccc2c(=O)n3c(nc2c1)CCC3)c1ccccc1 | -25% | 2 | 5% | ?
O=C(CNCC1CCCCC1)Nc1ccc(N2CCCCC2)cc1 | . | . | 28µM* | ?
Cc1occc1C(=O)Nc1cccc(C(=O)NCc2ccccc2)c1 | 22µM* | -29 | 11% | ?
COC(=O)[C@@]1(Cc2ccccc2)[C@H]2c3cc(C(=O)N4CCCC4)n(C)c3C[C@H]2CN1C(=O)c1ccccc1 | -6% | . | ? | 2%
O=C(NN1C(=O)c2ccccc2C1=O)c1ccc2c(c1)C(=O)N(CC1CCCO1)C2=O (configuration not stated) | . | . | -2% | .
O=S(=O)(CCOc1ccccc1)c1nc2ccccc2[nH]1 | -16% | 25 | 2% | 6.3µM*
COc1cc(C=O)ccc1OCCOCCOc1ccc(Cl)cc1 | -29% | 19 | 7% | 3.5µM*
COc1ccc(N2C(=S)NC3N2C(=S)NC3(C)c2ccccc2)cc1 (configuration not stated) | . | . | ? | 25µM*
O=C(CN1C(=O)c2ccccc2S1(=O)=O)c1ccc(O)c(O)c1 | . | . | 14µM* | .
Cc1ccc2[nH]c(C(=O)NN=C3CCCCC3)c(-c3ccccc3)c2c1 | . | . | 8% | 1.4µM*
O=C1CCCCc2sc(Br)c([N+](=O)[O-])c2N1 | . | . | 5% | .
COc1ccc(NC(=S)Nc2ccccc2OC)c(OC)c1 | . | . | -6% | 25µM*
O=C(Cn1sc2ccccc2c1=O)NC12CC3CC(CC(C3)C1)C2 | 0.32µM* | 18 | -23% | 0.071µM*
Cc1cc(C)cc(NC(=O)C(OC(=O)c2sccc2C)c2ccccc2)c1 (configuration not stated) | 3% | 62 | 3% | -1%
Cc1cc(C(=O)OCC(=O)c2ccc3c(c2)OCCO3)c(C)o1 | 20µM* | ? | -6% | ?
CC(=O)C(Sc1nc(N(C)C)nc(N(C)C)n1)C(=O)Nc1ccccc1 (configuration not stated) | . | . | -21% | -6%
CCc1ccc(NCCC(=O)c2ccc(Br)cc2)cc1 | . | -28 | 3% | -6%
N#Cc1ccc(CN2CC3(CCN(C(=O)c4ccco4)CC3)C2)cc1 | -8% | . | . | -10%
C[C@@H]1O[C@@H](OC[C@H]2O[C@@H](Oc3c(-c4ccc(O)c(O)c4)oc4cc(O)cc(O)c4c3=O)[C@H](O)[C@@H](O)[C@@H]2O)[C@H](O)[C@H](O)[C@H]1O | . | . | 14µM* | .
O=C(OCCN1CCOCC1)C(c1ccccc1)c1ccccc1 | -10% | ? | 4% | 25µM*
Cc1ccc(NC2SC(=O)N(Cc3cccc(C(=O)O)c3)C2=O)cc1 (configuration not stated) | -5% | 7 | 4% | 25µM*
O=C(NC12CC3CC(CC(C3)C1)C2)N(Cc1ccccc1)Cc1ccncc1 | . | . | 0% | ?
O=C(O)CSc1c(-c2ccccc2)c2cc(Cl)ccc2[nH]c1=O | -2% | 56 | 5% | 0%
Oc1ccc(O)c(Cc2nc3ccccc3s2)c1 | . | . | ? | 20µM*
Cc1ccc(Nc2nc3ccccc3s2)c(C)c1 | -18% | -27 | -6% | 4%
SMILES | HPGD inh | PNC assembly inh | JMJD2E inh | ALDH1A1 block
O=C(c1cnccn1)N1CCC2(CCCN(c3ccncc3)C2)CC1 | 0% | . | . | 4%
CC(C)(C)c1ccc(O)c(CN(Cc2cc(C(C)(C)C)ccc2O)c2ccccc2)c1 | -10% | . | . | 8%[13.5 µM]
C/C(=C\C(=O)c1ccncc1)Nc1ccccc1O | 14µM* | -2 | -11% | 2%
Cc1cnc(C(=O)OCC(=O)N2c3ccccc3CC2C)cn1 (configuration not stated) | . | . | 3% | 1%
C=CCN(CC=C)C(=O)C(=O)c1ccn(-c2c(C)csc2C(=O)OC)c1 | . | . | 0% | 3%
CCCCC/C=C\C\C=C/C=C/C=C/[C@@H](SCC(NC(C)=O)C(=O)O)[C@@H](O)CCCC(=O)O (some centres not stated) | -4% | . | -8% | 7%
CCOC(=O)c1[nH]c(C)c(C(=O)NC2CCCC2)c1C | 18µM* | 9 | 3% | 2%
COc1ccc(NC(=S)Nc2ccccn2)c(OC)c1 | -20% | 51 | -6% | ?
